Results published in the OligoGym collection.

target: AWAT2; test: pooled miR-30 sensor sort-seq; sequence = guide strand; details: shRNA
Also: reference of the scale not given here.

Sequence | sensor-assay potency score (higher = more potent)
ATATTTAGCCACGATCTCCTGG | -0.175
TTAGCCACGATCTCCTGGCTTG | -0.416
ATAAGCACAGTGACAGGCCAGT | -0.973
TTGACAGCAATCACAGTGGTTG | -0.667
TAAGAATAAGCACAGTGACAGG | -1.65
TAGACATTACATATTCTCTGAG | 0.0457
ATAATCGCTGTAGTGTTTCCAC | -0.0859
TGAGATACCAAACTTGGTCTTA | -0.0616
TTCTTGGGACTATCTCACCAGT | -1.17
TCTTGGTGAAGCCACGTCCATA | -1.6
TATTTAGCCACGATCTCCTGGC | -0.00517
TTGAGAGGGAAATAATCGCTGT | -0.0931

target: B3GNT9; test: as above; details: shRNA

Sequence | sensor-assay potency score (higher = more potent)
AAGTGGATCTCCTTGAGCGTTA | -0.755
TTCACGAACACATCTGCGTCGC | 0.331
TGTAGTACTTGCTAGCCCGCGT | -0.0178
AATTACGTCACCAGCAAGCAGG | -1.35
TAGTACTTGCTAGCCCGCGTGC | -1.22
TCGGGTAACTGGAACGCGCGGG | -0.607
AAAAACGAAGCGCACGTCGGGG | -1.1
TTAGGTTAAAAAAGGTGTCGTC | -0.179
TGCACTACAACCAGCTCACGGT | -0.863
TTAATGAGCAGTGGAAACCGCC | -0.997
TCGGGGATGTAGTACTTGCTAG | -1.49
TAGAAAGTGGATCTCCTTGAGC | -0.561

target: BABAM1; test: as above; details: shRNA

Sequence | sensor-assay potency score (higher = more potent)
ATCGTCTGCACGTTCTCTGTGA | -0.356
TCGATCTTGTGTTTTGTCCGCA | 0.0335
TATCCTTCCAACTCATCTCCTC | 0.00157
TTGGCAGTGACATTTCCTCTGA | -0.685
TTCTCTGGACAGTTGACCCTTG | 0.0913
TTTCTCTGGACAGTTGACCCTT | 0.0375
AAACATATCCTTCCAACTCATC | -1.73
TTTGTCCGCACGAACATCTCAA | -0.413
AAACTCGTGGCTTTTGTCGATC | -1.23
TTCTGGGAGACATTGAGGGCGT | -0.794
TTATCCATGACAAACTAGGAGT | -0.739

target: BARX2; test: as above; details: shRNA

Sequence | sensor-assay potency score (higher = more potent)
TCCGTCTCTGACTCGCTGCTGG | -0.99
TTTAAGAACCATTTTCTTCCAT | 0.594
TTGACAAATACTTCTGCTTCTG | -0.22
TGTTCCGTCTCTGACTCGCTGC | -0.452
